According to PubChem BioAssay (Tox21):
Records with an inconclusive call do not appear. Where a call stands in place of a potency, no number is given. Activity calls are given as the source filed them. Calls come from the whole dose curve.

Assay: p53 small molecule agonists, cell-based qHTS assay with human liver microsomes: qHTS cell viability counter screen (AID 1963579); note: nearly all actives have a fitted effect of over 45% in size
Conditions: p53RE-bla HCT-116 viability, ATP luminescence, 16 h, HLM; series mostly up to 66 µM
Procedure, shortened: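 p53RE-bla cells, 4,000/well, dosed 5 hours after plating, with human liver microsomes (0.5 mg/mL final) plus NADPH (0.5 mg/mL final), 16 hours at 37 C. Viability read as CellTiter-Glo luminescence after 30 min at room temperature.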

Q: With `c1cc2c3c(c1)ccc1cccc(c13)C2` as the molecule, how does the Potency read?
A: The Potency was “inactive”.

Q: With `CCOC(=O)N1CCC(Nc2ccc(Cl)cc2N)CC1` as the molecule, how does the Potency read?
A: Its Potency is “inactive”.

Q: Which Potency does the source give for `CCCCCC(=O)OCCc1ccccc1` here?
A: The Potency was “inactive”.

Q: With `COc1cc(C(C)C)ccc1C` as the molecule, how does the activity change, negative = cytotoxicity read?
A: Its activity change, negative = cytotoxicity is -0.449% [at 13.5 µM] (inactive).

Q: Which Potency does the source give for `CCCCCCCCCCOCC(O)CN` (stereo not given) here?
A: The Potency was “inactive”.

Q: With `CC(C)(Oc1ccc(Cl)cc1)C(=O)OCCCOC(=O)C(C)(C)Oc1ccc(Cl)cc1` as the molecule, how does the Potency read?
A: Its Potency is “inactive”.

Q: With `CCCCCCCC(=O)Oc1c(Br)cc(C#N)cc1Br` as the molecule, how does the Potency read?
A: The Potency was “inactive”.

Q: With `O=C(C(Cl)Cl)N1CCOC12CCCCC2` as the molecule, how does the Potency read?
A: The Potency was “inactive”.

Q: With `COc1ccc(-c2coc3cc(O)ccc3c2=O)cc1` as the molecule, how does the Potency read?
A: Its Potency is “inactive”.

Q: For `COc1ccc2nc(SCc3ncc(C)c(OC)c3C)[nH]c2c1`, which Potency is on record?
A: Its Potency is “inactive”.

Q: Which Potency does the source give for `O=S(=O)(O)c1ccc(Cl)cc1` here?
A: Its Potency is “inactive”.

Q: Which Potency does the source give for `CC(C)OC(=O)C(C)N(C(=O)c1ccccc1)c1ccc(F)c(Cl)c1` (stereo not given) here?
A: Its Potency is “inactive”.

Q: Which Potency does the source give for `CCOC(=O)c1c(N)sc2c1CCN(Cc1ccccc1)C2` here?
A: The Potency was “inactive”.

Q: For `CN(C)CCCCl`, which Potency is on record?
A: The Potency was “inactive”.

Q: Which Potency does the source give for `CCCCNc1c(C(=O)OCC)c(C)nc2c1cnn2CC` here?
A: Its Potency is “inactive”.

Q: For `C=C(C)C(=O)OC1CC(C)CC(C)(C)C1` (stereo not given), which Potency is on record?
A: Its Potency is “inactive”.

Q: For `Nc1cc(C(=O)O)ccc1Cl`, which Potency is on record?
A: Its Potency is “inactive”.

Q: Which Potency does the source give for `O=C(NC1CCN(CCc2c[nH]c3ccccc23)CC1)c1ccccc1` here?
A: The Potency was “inactive”.

Q: Which Potency does the source give for `O=C(O)CCCc1c[nH]c2ccccc12` here?
A: Its Potency is “inactive”.

Q: With `NC(CO)C(=O)NNCc1ccc(O)c(O)c1O` (stereo not given) as the molecule, how does the Potency read?
A: Its Potency is “inactive”.

Q: With `CCN(CC)c1cccc(C)c1` as the molecule, how does the Potency read?
A: Its Potency is “inactive”.

Q: With `CCCC(C)c1ccccc1O` (stereo not given) as the molecule, how does the Potency read?
A: Its Potency is “inactive”.

Q: With `CCO[Si](C)(CCCOCC1CO1)OCC` (stereo not given) as the molecule, how does the Potency read?
A: The Potency was “inactive”.

Q: Which Potency does the source give for `O=C(O)c1cn(C2CC2)c2cc(Cl)c(F)cc2c1=O` here?
A: Its Potency is “inactive”.

Q: Which Potency does the source give for `CCCC(=O)O[C@]1(C(=O)CC)CC[C@H]2[C@@H]3CCC4=CC(=O)CC[C@]4(C)[C@H]3[C@@H](O)C[C@@]21C` here?
A: The Potency was “inactive”.
